The record followed here is PubChem BioAssay.

A short description of this experiment: viability loss with induced miR-34 in A549 – imaging, A549 dox-inducible miR-34, nuclei and caspase counts, primary screen (AID 1347080). Note: test concentration not given here. The following applies: A549 miR-34 inducible, Hoechst nuclei count, 48 h; measured here: total cells with miR-34 induction; stronger effect = lower value.
As for `COc1ccc(/C=C/C(=O)CC(=O)/C=C/c2cccc(O)c2OC)cc1O`, the cell count was 3510.

Regarding `CCCCC[C@H](O)/C=C/[C@H]1C2CC(CO2)[C@@H]1C/C=C\CCCC(=O)O` (stereo partly specified), the cell count came out at 5400.

The molecule `O=C(O)CCC/C=C\C[C@@H]1[C@@H](/C=C/[C@@H](O)COc2ccccc2)[C@H](O)C[C@@H]1O` yielded a cell count of 6410.

`O=C(Cc1ccccc1Nc1c(Cl)cccc1Cl)Oc1ccc(-c2cc(=S)ss2)cc1` had a cell count of 6130.

Consider `CCCCC(C)(C)[C@H](O)/C=C/[C@H]1C=CC(=O)[C@@H]1C/C=C\CCCC(=O)O`, for which the cell count came out at 5990.

Turning to `CCCCC[C@H](O)/C=C/[C@H]1[C@H](O)CC(=O)[C@@H]1C/C=C\CCCC(=O)Oc1ccc(NC(C)=O)cc1`, the cell count worked out at 6020.

In the case of `Cc1c(C)c2c(c(C)c1O)CCC(C)(CCCC(C)C(=O)O)O2` (stereo unspecified), the cell count turned out to be 5890.

In turn, `CCCCC/C=C\C/C=C\CCCCCCCC(=O)OCC(COC(=O)CCCCCCCCCCCCCCC)OC(=O)CCCCCCC/C=C\CCCCCCCC` (stereo unspecified) showed a cell count of 5950.

`CCCCCOc1ccccc1C(O)CC#CCCCC(=O)OC` (stereo unspecified) had a cell count of 5930.

With `CCCCCCCC/C=C\CCCCCCCC(=O)N[C@H](CO)Cc1ccc(O)cc1`, the cell count is 6010.

`C=C1C[C@H](O)[C@H](C/C=C\CCCC(=O)O)[C@H]1/C=C/[C@@H](O)CCCCC` registered a cell count of 5940.

`CCCCCC/C=C\CCCCCCCC(=O)OCC` returned a cell count of 5560.

With `CCCCCCCCCCCCCCCC(=O)OCC`, the cell count turned out to be 5080.

`COc1ccc2c(c1)c(CC(=O)Nc1ccc(NC(C)=O)cc1)c(C)n2C(=O)c1ccc(Cl)cc1` registered a cell count of 5880.

Molecule `CC(C)Oc1ccc(Cc2ccc(NC3=NCCN3)cc2)cc1` gave a cell count of 5900.

`CCCCC[C@H](O)/C=C/[C@H]1C=CC(=O)[C@H]1CCCCCCC(=O)O` had a cell count of 5070.
